Assay results taken from the supplement of paper PMC6555819.

tested on: RARg:RXRa (NR concentration 270 nM, RXRa partner concentration 90 nM); assay: PBM binding z-score (relative to random genomic background probes); higher = stronger binding; sequences stand for … in GC…GCGATTGACAGCGTAGAATGAAGG
Method in brief: (§1)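 For binding z-scores, the reference was random background probes on custom Agilent 4×180K protein-binding microarrays. These arrays were incubated 1 h with ligand-free nuclear receptor dimers in PBS pH 7.4, 2% milk, 0.02% Triton X-100, 1 mM DTT, 0.2 mg/mL BSA and 0.4 mg/ml salmon testes DNA. Fluorescence was scanned after antibody detection of each partner (one per run) and regression-normalized.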

| Sequence | PBM binding z-score |
| --- | --- |
| AGAATGAGGTTATTAAGATCCGGGAATTGCGGTC | 0.904 |
| ATCTCTAGGTAAGACTCACTTCAGTGAAGAACGC | -0.204 |
| ACTAGCAGGCCAAGGGTCACTCAAGATTAGTCCG | 4.17 |
| TCATATAGGTAAAGGTGAAGGTCGAACGATATGA | 2.15 |
| TCTCGGAGGACACGACAGGTCAGAGCTCGACATC | 2.35 |
| CCTACTGGGCCATTAGGTCATTGATATCAACGTT | 2.38 |
| GCGACTGGGGCATCAGCAGGTTACCATGACTTAA | 0.761 |
| ATCGACAGGTCGACGAGGTGAGTATACACCGTTT | 1.55 |
| TAATATAGGTAAACAGGTGAAAGTCCGTAAGTTA | 0.857 |
| CCGACTGGGGCAGAAACGTTACCATACCATCCGG | -0.119 |
| CCTCGGAGGACAGAGGGTCAGAGCTGTCCGCTTT | 2.45 |
| TCTAGCAGGCCAGAGGGCCACTCAAGAGGTACGG | -0.057 |
| CGAACTAGGTCATTGACAGGACAGTGAATAGTAA | 4.63 |
| CGTCCAAGGTCATAGGAGCTCAGTGAAGACAGAT | 5.66 |
| TCTATTACTTGATTAGGGCAACCGAAACAGCGGA | 0.675 |
| ATATGTAGGTTAAGGGTCAGTCAGGTTGGTTCGC | 4.01 |
| AGTCAAAGTTCACTAGGTAACGTGAGATTCAGCT | 4.82 |
| GCTATTAATTGAAAGGGCAACCGAATGATTCTCG | 0.91 |
| CCTAGCAGGACAATCTGGGTCACTCAAGGCTTGA | 1.2 |
| ACTATTAGTTGAGACGAGGTCAACCGATAGGTTG | 3.81 |

| Sequence | PBM binding z-score |
| --- | --- |
| TCGAGTAGGTGACCAATGGGGCATTCAGCTTTCT | 0.353 |
| CGAACTAGGTCATTGACAGAACAGTGAATAGTAA | 3.64 |
| CCTTACGGGTCACTGACAGGTTATACCATTTGGA | 5.73 |
| ACTAGCAGGCCAAGTTTGCGTCACTCAAACAAAG | -0.201 |
| TGTCTAAGTTCAAAGGTAACGTAAGTATCCACAC | 4.48 |
| CAAACTAGGTCACGAAAGGTCAAAGTCGAATGAC | 7.91 |
| TATACAGGGTCAAAGGCCAGGGTACGAATGTCGA | 5.77 |
| CAAGACAGGTGAGAAGGTAACTCAGCCTCGATTA | 0.784 |
| GTAGCAAGGTGAATAGGTCGTTGATGAGTAGGCG | 2.35 |
| CAGCCTAGGTCAGGGCCACTATAGGAGGAACGTT | 3.08 |
| CGAACTAGGTCAAGGACAGTGGATCTCCGCACGC | 3.74 |
| TCATTTAGGTAAACAGGTGAAAGTCCGTAAGTTA | 0.646 |
| CAAACTAGGTCACTGGAAGGTCAAAGTCCGCATG | 7.66 |
| TCATATAGGTATACAGGTGAAAGTCCGTAAGTTA | 0.487 |
| ATCTTTAGGTAAAAGTTCAGTGAATCCCGAGGAT | 1.69 |
| ACGAGTTGGTCAGCTGAGGTCACACACAATTCGG | 4.17 |
| TAGCCTAGGTCATCGGCCAGTATACCACGCGAAC | 4.27 |
| CCTCCTGGGCCATTCAGAGGTCATTGATCATATG | 4.79 |
| TAGCCTAGGTCATGCGGGCCATTATAGTGTCGGC | 4.02 |
| TAGTCTAGGTCATTCAGGGGCCAGTATAGAAAGC | 5.83 |

tested on: RARg homodimer (NR concentration 270 nM); assay: as above
Method in brief: as §1

| Sequence | PBM binding z-score |
| --- | --- |
| AGAATGAGGTTATTAAGATCCGGGAATTGCGGTC | 0.682 |
| ATCTCTAGGTAAGACTCACTTCAGTGAAGAACGC | 0.301 |
| ACTAGCAGGCCAAGGGTCACTCAAGATTAGTCCG | 3.74 |
| TCATATAGGTAAAGGTGAAGGTCGAACGATATGA | 2.07 |
| TCTCGGAGGACACGACAGGTCAGAGCTCGACATC | 3.16 |
| CCTACTGGGCCATTAGGTCATTGATATCAACGTT | 2.12 |
| GCGACTGGGGCATCAGCAGGTTACCATGACTTAA | 0.815 |
| ATCGACAGGTCGACGAGGTGAGTATACACCGTTT | 1.78 |
| TAATATAGGTAAACAGGTGAAAGTCCGTAAGTTA | 0.756 |
| CCGACTGGGGCAGAAACGTTACCATACCATCCGG | -0.0645 |
| CCTCGGAGGACAGAGGGTCAGAGCTGTCCGCTTT | 2.4 |
| TCTAGCAGGCCAGAGGGCCACTCAAGAGGTACGG | -0.117 |
| CGAACTAGGTCATTGACAGGACAGTGAATAGTAA | 4.21 |
| CGTCCAAGGTCATAGGAGCTCAGTGAAGACAGAT | 5.78 |
| TCTATTACTTGATTAGGGCAACCGAAACAGCGGA | 0.616 |
| ATATGTAGGTTAAGGGTCAGTCAGGTTGGTTCGC | 3.14 |
| AGTCAAAGTTCACTAGGTAACGTGAGATTCAGCT | 5.55 |
| GCTATTAATTGAAAGGGCAACCGAATGATTCTCG | 1.26 |
| CCTAGCAGGACAATCTGGGTCACTCAAGGCTTGA | 1.42 |
| ACTATTAGTTGAGACGAGGTCAACCGATAGGTTG | 3.37 |

| Sequence | PBM binding z-score |
| --- | --- |
| TCGAGTAGGTGACCAATGGGGCATTCAGCTTTCT | 0.0885 |
| CGAACTAGGTCATTGACAGAACAGTGAATAGTAA | 4.15 |
| CCTTACGGGTCACTGACAGGTTATACCATTTGGA | 4.84 |
| ACTAGCAGGCCAAGTTTGCGTCACTCAAACAAAG | -0.0389 |
| TGTCTAAGTTCAAAGGTAACGTAAGTATCCACAC | 3.63 |
| CAAACTAGGTCACGAAAGGTCAAAGTCGAATGAC | 8.57 |
| TATACAGGGTCAAAGGCCAGGGTACGAATGTCGA | 5.14 |
| CAAGACAGGTGAGAAGGTAACTCAGCCTCGATTA | 0.824 |
| GTAGCAAGGTGAATAGGTCGTTGATGAGTAGGCG | 1.1 |
| CAGCCTAGGTCAGGGCCACTATAGGAGGAACGTT | 3.7 |
| CGAACTAGGTCAAGGACAGTGGATCTCCGCACGC | 4.5 |
| TCATTTAGGTAAACAGGTGAAAGTCCGTAAGTTA | 0.406 |
| CAAACTAGGTCACTGGAAGGTCAAAGTCCGCATG | 6.65 |
| TCATATAGGTATACAGGTGAAAGTCCGTAAGTTA | 0.35 |
| ATCTTTAGGTAAAAGTTCAGTGAATCCCGAGGAT | 1.85 |
| ACGAGTTGGTCAGCTGAGGTCACACACAATTCGG | 4.27 |
| TAGCCTAGGTCATCGGCCAGTATACCACGCGAAC | 4.72 |
| CCTCCTGGGCCATTCAGAGGTCATTGATCATATG | 3.13 |
| TAGCCTAGGTCATGCGGGCCATTATAGTGTCGGC | 4.28 |
| TAGTCTAGGTCATTCAGGGGCCAGTATAGAAAGC | 4.7 |
